From PubChem BioAssay AID651687 (Broad Institute, 2012)
Values joined by “and” are separate entries in the source; they are usually repeats but may differ in a detail not shown here. Equal values may be shown once. Among all 350,000 compounds or so, about 600 (0.17%) were called active.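 The calls were made as follows: active = every replicate shows inhibition of at least 40%; inconclusive = mean inhibition at least 40% but some replicate below; inactive = the rest.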 This excerpt belongs to a sample that is enriched for actives.

experiment: inhibitors of PGC1a acetylation signal, primary screen, cell-based, U2OS, AlphaScreen, inhibitor mode (AID 651687); conditions: AlphaScreen anti-acetyl-lysine, at 15.6 µM, active compounds read high, with virally co-expressed GCN5 acetyltransferase;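 also: 0% = neutral control wells and 100% = positive control wells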

Row | SMILES | inhibition
1 | COc1ccc(NC(=O)Nc2cccc3c2O[C@@H](CN(C)S(=O)(=O)c2ccc(C)cc2)[C@H](C)CN([C@@H](C)CO)C3=O)cc1 | 3.27% (inactive)
2 | CO[C@H]1CN(C)C(=O)c2ccc(NC(=O)c3nc4ccccc4s3)cc2OC[C@@H](C)N(Cc2cncnc2)C[C@H]1C | 10.9% (inactive)
3 | Cc1cc2c(c(=O)n1C)C(C(C)C)C(C#N)=C(N)O2 (centres undefined) | 8.23% (inactive)
4 | Cc1nc2ccccc2n1CC(=O)N/N=C/c1cccs1 | 0.244% (inactive)
5 | CCNC(=O)C[C@@H]1CC[C@@H]2[C@@H](COc3ccc(NC(=O)Nc4ccccc4F)cc3C(=O)N2C)O1 | 2.36% (inactive)
6 | Cc1ccc(S(=O)(=O)N(C)C[C@H]2OCCCC[C@@H](C)Oc3ccc(NC(=O)Nc4ccc(F)cc4)cc3C(=O)N([C@@H](C)CO)C[C@H]2C)cc1 | -6.65% (inactive)
7 | CCC(=O)N(C)C[C@H]1Oc2ncc(-c3ccc(C#N)cc3)cc2C(=O)N([C@@H](C)CO)C[C@H]1C | -11.3% (inactive)
8 | COc1cccc(-c2cn(CC[C@@H]3CC[C@@H](NC(C)=O)[C@@H](CO)O3)nn2)c1 | 22.5% (inactive)
9 | COc1ccccc1S(=O)(=O)N[C@@H]1C=C[C@H](CC(=O)N2CCN(C)CC2)O[C@@H]1CO | 6.82% (inactive)
10 | COc1ccc(S(=O)(=O)Nc2ccc3c(c2)C(=O)N([C@H](C)CO)C[C@H](C)[C@@H](CN(C)Cc2ccccc2)OCCCC[C@@H](C)O3)cc1 | -2.9% (inactive)
11 | C[C@H](CO)N1C[C@H](C)[C@H](CN(C)C)Oc2ncc(/C=C/c3ccccc3)cc2C1=O | -8.6% (inactive) and 4.49% (inactive)
12 | CCNC(=O)C[C@@H]1CC[C@@H]2[C@H](COc3ccc(NC(=O)Nc4cccc(C)c4)cc3C(=O)N2C)O1 | 0.938% (inactive)
13 | COCCCn1c(CCC(=O)O)ccc1-c1ccc(F)cc1 | -1.42% (inactive)
14 | C[C@@H]1CCCCO[C@@H](CN(C)C(=O)CCCN(C)C)[C@H](C)CN([C@@H](C)CO)C(=O)c2cc(NC(=O)Nc3ccccc3)ccc2O1 | 20% (inactive)
15 | CO[C@@H]1CN(C)C(=O)c2cc(NC(=O)c3ccccc3F)ccc2OC[C@H](C)NC[C@@H]1C | -5.95% (inactive)
16 | O=C(O)c1ccc2c(=O)n3c(nc2c1)/C(=C/c1ccc(Cl)c([N+](=O)[O-])c1)CC3 | 12.5% (inactive)
17 | NC(=O)N/N=C\c1cccs1 | 76.7% (active)
18 | Cc1ccc(C)n1NC(=O)c1ccc([N+](=O)[O-])cc1 | 2.46% (inactive)
19 | COc1ccc(S(=O)(=O)N(C)C[C@H]2Oc3ccc(NS(C)(=O)=O)cc3C(=O)N([C@H](C)CO)C[C@H]2C)cc1 | -5.85% (inactive)
20 | Cn1c2c(c(=O)n(C)c1=O)C(c1cccc(F)c1)C(C#N)=C(N)O2 (centres undefined) | 80.9% (active)
21 | COCC(=O)N1CC(=O)N2[C@H](C1)[C@@H](c1ccc(C#Cc3cccc(OC)c3)cc1)[C@@H]2CO | -0.955% (inactive)
22 | CCOc1ccccc1CN1CCN(C2CCC2)CC1CCO (centres undefined) | 74.8% (active)
23 | C[C@@H]1CCCCO[C@@H](CN(C)C(=O)Cc2ccccc2)[C@H](C)CN([C@@H](C)CO)C(=O)c2cc(NC(=O)Nc3ccc4c(c3)OCO4)ccc2O1 | -5.63% (inactive)
24 | Cc1ccc(C(=O)N2CCN(S(=O)(=O)N3CCOCC3)CC2)cc1 | -14.3% (inactive)
25 | CC1(C(=O)O)CCCN(C(=O)/C=C/c2ccccc2)C1 (centres undefined) | 7.82% (inactive)

Row | SMILES | inhibition
26 | O=C(Nc1ccc2c(c1)[C@@H]1C[C@H](CC(=O)N3CCOCC3)O[C@@H](CO)[C@@H]1O2)C1CCOCC1 | -6.68% (inactive)
27 | O=C(c1cccnc1)N1C[C@H]2[C@@H](c3ccccc31)[C@H](CO)N2C(=O)C1CC1 | 8.96% (inactive)
28 | C/C(Cc1ccccc1)=N\NC(=O)CNC(=O)c1ccccc1Cl | 5.72% (inactive)
29 | CO[C@H]1CN(C)C(=O)c2cc(NC(=O)c3nc4ccccc4s3)ccc2OC[C@H](C)N(Cc2cccnc2)C[C@@H]1C | 7.17% (inactive)
30 | CN1c2ccc(-c3cccc(F)c3)cc2[C@H]2[C@H](CCN2C(=O)c2cccc(F)c2)[C@H]1CO | -7.12% (inactive)
31 | CNC[C@H]1Oc2ccc(NS(=O)(=O)c3ccc(F)cc3)cc2CC(=O)N([C@H](C)CO)C[C@H]1C | -12.8% (inactive)
32 | Cc1noc(C)c1NC(=O)N(C)C[C@@H]1Oc2ccc(NC(=O)Nc3ccc4c(c3)OCO4)cc2CC(=O)N([C@H](C)CO)C[C@H]1C | -8.32% (inactive)
33 | O=C(Cc1ccccc1)N1CC[C@H]2[C@H](CO)Nc3ccc(-c4ccccc4F)cc3[C@H]21 | -17.2% (inactive)
34 | C[C@H]1CN([C@@H](C)CO)S(=O)(=O)c2ccc(C#CC3(O)CCCC3)cc2O[C@@H]1CN(C)C(=O)Nc1cccc(F)c1 | -10% (inactive)
35 | O=C(C[C@H]1C[C@@H]2c3cc(NC(=O)c4ccc5c(c4)OCO5)ccc3O[C@@H]2[C@@H](CO)O1)NCc1cccnc1 | -3.47% (inactive)
36 | Cc1oc2c(c1C(=O)N1CCOCC1)C(=O)c1ccccc1C2=O | 42.9% (active)
37 | COc1ccc(NC(=O)/C(Cl)=C(/Cl)S(=O)Cc2ccc(C)cc2)cn1 (centres undefined) | 69.3% (active)
38 | COC(=O)C[C@H]1CC[C@@H]2[C@@H](COc3ccc(NC(=O)Nc4ccc(Cl)cc4)cc3C(=O)N2C)O1 | -4.91% (inactive)
39 | C[C@@H]1CN([C@H](C)CO)C(=O)c2cc(NC(=O)Nc3ccc(F)cc3)ccc2O[C@@H](C)CCCCO[C@@H]1CN(C)S(=O)(=O)c1cn(C)cn1 | -2.5% (inactive)
40 | CO[C@H]1CN(C)C(=O)c2cc(NC(=O)C3CC3)ccc2OC[C@H](C)N(C(=O)CN(C)C)C[C@H]1C | -4.9% (inactive)
41 | CN1C(=O)c2cc(NC(=O)C3CCOCC3)ccc2OC[C@@H]2O[C@@H](CC(=O)NCC3CC3)CC[C@@H]21 | 4.15% (inactive)
42 | CC(C)NC(=O)N(C)C[C@H]1Oc2c(NS(C)(=O)=O)cccc2C(=O)N([C@@H](C)CO)C[C@H]1C | 3.18% (inactive)
43 | C[C@@H]1CN([C@@H](C)CO)C(=O)c2cccc(NC(=O)c3ccc(-c4nccs4)cc3)c2O[C@H]1CN(C)C(=O)Nc1ccccc1 | -1.84% (inactive)
44 | COc1ccc(C(N)c2csc(NC(=O)Nc3cccc(C(F)(F)F)c3)n2)cc1 (centres undefined) | -29.2% (inactive)
45 | CO[C@H]1CN(C)C(=O)c2cc(NS(=O)(=O)c3ccccc3)ccc2OC[C@H](C)N(C(=O)NC(C)C)C[C@@H]1C | 8.54% (inactive)
46 | O=C(C[C@H]1C=C[C@@H](NC(=O)c2cnccn2)[C@H](CO)O1)NCc1ccccc1F | -3.99% (inactive)
47 | O=C(C1CCCC1)N1CC(=O)N2[C@H](CO)[C@H](c3ccc(Br)cc3)[C@@H]2C1 | -9% (inactive)
48 | C[C@@H]1CCCCO[C@H](CN(C)C(=O)Nc2ccccc2)[C@H](C)CN([C@H](C)CO)C(=O)c2cc(N(C)C)ccc2O1 | 0.535% (inactive)
49 | COc1ccccc1CN1[C@@H]2CNC[C@H]1C2c1ccc(-c2cccc(C#N)c2)cc1 (some centres undefined) | 1.68% (inactive) and -10% (inactive)
